Rows were chosen to be rich in hits. Some 18% of all compounds tested hit in one or more screens of this group.
IL-1B inflam inh: inhibitors of inflammasome signaling (IL-1 beta secretion) | THP-1 LPS/ATP IL-1B secretion, AlphaLISA, 16 h; stronger effect = lower value | activity change, % at 57.5 µM | 360,000 tested, 4.7% active | AID 743279; in the data active means activity change below about -50%; inconclusive means mostly about -30% to -49%; further: on the % scale 0 is the no-effect control and ±100 the full control effect
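THP-1 cells pretreated 1 hr with compounds (up to 57.5 uM final), then stimulated with LPS (250 ng/mL final) plus ATP (1.25 mM final); secreted IL-1B measured by AlphaLISA after 16 hr, decreased signal indicating inhibition.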
HepG2 tox: kills HepG2 cells in TGF-b inhibitor counter-screen; HepG2 CAGA-GFP viability, ATP luminescence, 18 h; Potency, µM (series often up to 46.1 µM), for inactives: at the top dose activity change, negative = cytotoxicity, hits mostly cytotoxic; 410,000 tested, 0.76% active; further: potency means the concentration at half of the fitted maximal effect
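CellTiter-Glo luminescence gave cytotoxicity after 18 hours at 37 degrees C. The cells were HepG2 CAGA-GFP in 1% FBS DMEM, stimulated with 500 pg/mL TGF-beta after compound addition. %Activity was normalised to no-cell wells (complete cell-killing) and DMSO (no toxicity), and curves were fitted and classified.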
TGFb SMAD3 inh: TGF-b pathway inhibition | Potency, µM (series often up to 46.1 µM), for inactives: at the top dose activity, negative = inhibition, actives largely listed as inhibitors | 410,000 tested, 1.2% active | HepG2 CAGA-GFP TGF-b/SMAD3 reporter, GFP fluorescence, 18 h; TGF-beta stimulated, 500 pg/mL final; further: potency means the concentration at half of the fitted maximal effect; on the % scale 0 is the no-effect control and ±100 the full control effect; nearly all actives have a fitted effect of over 65% in size
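Cell-based qHTS in HEPG2 carrying a CAGA-GFP Smad reporter; compounds added before 500 pg/mL final TGF-beta, 18 h incubation at 37 degrees C, GFP fluorescence quantified per cell by imaging cytometry.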
DT40 TDP1 CPT: growth inhibition of DT40 Tdp1-/-;hTDP1 cells with camptothecin (screen for TDP1 inhibitors). Potency, µM (top dose mostly 46.2 µM), for the others: top-dose activity change, negative = growth inhibition, usual class: inhibitors. chicken DT40 Tdp1-/-;hTDP1 cells + 20 nM CPT, ATP luminescence, 48 h. 420,000 tested, 12% active; further: potency means the concentration at half of the fitted maximal effect; on the % scale 0 is the no-effect control and ±100 the full control effect; nearly all actives have a fitted effect of over 55% in size
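Chicken DT40 Tdp1-/- cells complemented with human TDP1, 400 cells/well, exposed to compounds plus 20 nM camptothecin for at least 48 h at 37 C; viability read as ATP content by CellTiter-Glo luminescence.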
TDP1 cell noCPT: qHTS for Inhibitors of human tyrosyl-DNA phosphodiesterase 1 (TDP1): qHTS in cells in absence of CPT; DT40 Tdp1-/- hTDP1 cells, no CPT, ATP luminescence, 48 h; Potency, µM (titrated, usually from 46.2 µM), inactives show top-dose activity change, negative = growth inhibition, hits mostly inhibitors; 420,000 tested, 15% active; further: potency means the concentration at half of the fitted maximal effect; on the % scale 0 is the no-effect control and ±100 the full control effect; nearly all actives have a fitted effect of over 55% in size
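Growth of hTDP1-complemented DT40 Tdp1-knockout cells is measured by ATP luminescence after at least 48 hr compound exposure at 37 °C, with DMSO substituting for the 20 nM CPT used in the parallel screen.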
TDP1 inh: TDP1 (human) enzyme inhibition; Q9NUW8; Potency, µM (doses to about 130 µM), inactives show at the highest dose activity change, negative = inhibition, most hits filed as inhibitors; 350,000 tested, 0.28% active; AID 485290; recombinant TDP1, AlphaScreen DNA substrate cleavage; further: potency means the concentration at half of the fitted maximal effect; on the % scale 0 is the no-effect control and ±100 the full control effect; nearly all actives have a fitted effect of over 40% in size
Target sequence (Q9NUW8 whole entry, looked up): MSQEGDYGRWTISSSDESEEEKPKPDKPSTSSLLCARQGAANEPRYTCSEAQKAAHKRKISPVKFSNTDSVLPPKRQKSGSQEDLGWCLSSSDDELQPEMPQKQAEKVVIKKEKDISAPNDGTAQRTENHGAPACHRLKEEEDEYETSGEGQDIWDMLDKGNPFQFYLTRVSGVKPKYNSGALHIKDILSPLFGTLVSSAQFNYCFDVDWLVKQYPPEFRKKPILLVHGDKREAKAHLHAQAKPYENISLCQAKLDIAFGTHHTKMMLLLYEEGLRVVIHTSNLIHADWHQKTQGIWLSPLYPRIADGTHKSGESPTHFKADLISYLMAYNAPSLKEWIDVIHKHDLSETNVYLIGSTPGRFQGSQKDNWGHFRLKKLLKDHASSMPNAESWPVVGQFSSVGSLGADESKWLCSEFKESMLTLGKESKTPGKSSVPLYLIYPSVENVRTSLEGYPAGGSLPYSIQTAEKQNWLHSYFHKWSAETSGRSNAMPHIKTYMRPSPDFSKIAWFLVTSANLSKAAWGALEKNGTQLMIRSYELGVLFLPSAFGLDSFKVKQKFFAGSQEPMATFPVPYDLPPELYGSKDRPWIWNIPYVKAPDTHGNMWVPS
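Compounds were preincubated with Tdp1 (1 nM final) for 15 min at room temperature before substrate (15 nM final) started a 5 min reaction; beads (10 ug/ml final) were then added for 10 min before AlphaScreen detection.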
The depositor's hits bear a star; u = inconclusive; x = no result given; [ ] = dose if it differs, or a comment. Unless noted, the call rests on the fitted dose curve; in most records, active means well fitted curve in the direction sought with a large enough effect; inconclusive means small, poorly fitted or top-dose-only effect, or another doubt; inactive means no such curve, though single readings can be large; an effect the other way counts as inactive or inconclusive.

SMILES	IL-1B inflam inh	HepG2 tox	TGFb SMAD3 inh	DT40 TDP1 CPT	TDP1 cell noCPT	TDP1 inh
Cc1cccc(S(=O)(=O)N2CN(Cc3ccco3)c3nc4ccccc4nc32)c1	-13.2	3.4%	u	18.4µM*	u	5.9%
CC(C)(C)c1nnc2sc(SCC(=O)c3ccc(Cl)cc3)nn2c1=O	u	-38.4%	-17.2%	-23.7%	u	5.8%
COc1ccc2[nH]c(C(=O)c3ccccc3)cc2c1	x	x	x	0.133µM*	0.15µM*	8.2%[56.1 µM]
CC1(C2CC2)NC(=O)N(CC(=O)N2CCN(c3cccc(C(F)(F)F)c3)CC2)C1=O (configuration not stated)	-3.4	-43.2%	10.2%	14.6µM*	11.6µM*	0.9%
Cc1ccccc1-c1nc(-c2ccc(NC(=O)c3cccs3)cc2)no1	u	-11.6%	3.0%	23.1µM*	u	-2.0%
CCC1(C)Cc2ccccc2-c2nc(SCC(N)=O)[nH]c(=O)c21 (configuration not stated)	0.0	-3.0%	-3.4%	-7.3%	18.9%	x
Cc1ccc2oc(=O)c3cnn(CC(=O)NC4CCN(Cc5ccccc5)CC4)c3c2c1	-9.9	-0.4%	3.5%	16.4µM*	20.6µM*	-1.0%
COc1ccc(/C=N/OCc2ccc(Br)cc2)c(OC)c1	-18.7	-2.4%	13.0%	-1.5%	-6.4%	x
Cc1ccc(-c2nc(-c3cc4cccc(OCc5ccc(F)cc5)c4oc3=O)no2)cc1	x	-3.3%	84.3%	u	18.4µM*	2.7%
COc1cccc(/C=N/NC(=O)C(c2ccncc2)N2CCOCC2)c1 (configuration not stated)	3.6	-33.0%	0.0%	17.1%	-19.1%	x
CC(=O)Nc1cc(-c2ccccc2)ccc1O	13.2	2.0%	7.2%	20.6µM*	u	6.3%
CCn1cc(CNC(=O)c2cc(COc3ccc(F)cc3Cl)on2)cn1	-21.5	-48.5%	-22.6%	20.6µM*	5.8µM*	5.6%
COc1cccc(-c2nc3n(n2)CCc2ccccc2-3)c1	15.4	-35.5%	-0.1%	u	u	x
CCc1nc2c(OCc3ccc(OC)cc3)cccn2c1N(C)C(=O)c1ccc(OC)cc1	-15.9	-58.8%	u	u	u	x
CCc1nc2c(OCc3ccc(F)c(F)c3)cccn2c1N(C)C(=O)c1ccc(OC)cc1	-6.4	-3.9%	-8.7%	16.4µM*	23.1µM*	x
CCCc1nc2c(C)cc(Br)cn2c1Cc1ccc(OC)cc1C	-1.8	-26.7%	-26.0%	u	20.6µM*	x
Cc1cc2c(NC3CCCCC3)ncnc2s1	-11.9	-24.7%	7.1%	u	13µM*	x
COc1ccc(Cc2c(-c3cccc(Cl)c3)nc3ccc(C)cn23)c(C)c1	-15.5	-44.6%	u	16.4µM*	20.6µM*	x
CC(C)Cn1cc(NC(=O)N2CCN(c3ccc(F)cc3)CC2)c2ccccc2c1=O	x	-20.1%	-8.2%	14.6µM*	18.4µM*	6.3%
CCCn1nc(C(=O)Nc2cc(OCC)c(N3CCOCC3)cc2OCC)c2ccccc2c1=O	-16.5	-17.4%	-1.2%	16.4µM*	3.26µM*	x
CCOC(=O)N1CCC(NC(=O)C2CCCN(Cc3nc(-c4cccc(C)c4)oc3C)C2)CC1 (configuration not stated)	-27.0	-24.7%	u	5.8µM*	2.59µM*	2.3%
C[C@H]1CN([C@@H](C)CO)C(=O)CCCn2nncc2CO[C@@H]1CN(C)S(=O)(=O)c1cccc(F)c1	21.3	-42.6%	-21.3%	3.2%	-2.3%	x
CCOc1ccc(S(=O)(=O)N(CC)CC(=O)NCc2ccncc2)cc1	18.1	2.2%	3.7%	-7.1%	-22.4%	6.9%[0.0935 µM]
CCN1CCN(c2ncnc3c2cnn3-c2ccccc2)CC1	-18.7	-10.2%	0.5%	3.5%	-22.6%	2.9%
COc1ccccc1N1CCN(S(=O)(=O)c2cn(C)nc2C)CC1	1.0	2.5%	u	-2.7%	1.4%	3.1%
SMILES	IL-1B inflam inh	HepG2 tox	TGFb SMAD3 inh	DT40 TDP1 CPT	TDP1 cell noCPT	TDP1 inh
COc1ccc(C2C(C#N)=C(SC)NC3=C2C(=O)CC(C)(C)C3)cc1 (configuration not stated)	-14.9	-13.7%	10.3%	6.51µM*	8.2µM*	2.2%
COc1ccc(C(=O)N2CCOC23CCN(c2ncccn2)CC3)cc1	-22.3	-9.2%	-6.7%	-3.8%	-30.6%	-3.7%
CC(=O)c1cccc(N(C(=O)CNC(=O)c2ccco2)C(C(=O)NC2CCCC2)c2ccco2)c1 (configuration not stated)	12.8	2.0%	u	-9.5%	-14.5%	10.6%
CCC(=O)Nc1ccccc1-c1nc2ccccc2n(Cc2cccc(Br)c2)c1=O	x	-8.2%	22.8%	7.5%	-4.4%	2.9%
CC(=O)c1ccc(N2CCN(C(=O)/C=C/c3ccc(S(=O)(=O)NCc4ccco4)cc3)CC2)cc1	1.3	-16.4%	-9.1%	20.6µM*	20.6µM*	5.1%
Cc1ccc(Cl)cc1N1CCN(C(=O)c2cnn(C)c2C2CCN(C(=O)OC(C)(C)C)CC2)CC1	x	-6.1%	u	6.51µM*	5.8µM*	-3.2%
Cc1cccc(C)c1NC(=O)C(c1ccnc2ccccc12)n1c(=O)c(-c2ccco2)nc2ccccc21 (configuration not stated)	-7.7	x	x	u	16.4µM*	x
O=C(Nc1ccccc1)OCCc1ccccc1	-7.1	-15.5%	9.1%	-25.9%	u	x
CN(C)c1ccc(NC(=O)C2(c3cccs3)CCOCC2)cc1	x	-7.2%	-4.5%	-4.1%	-2.2%	5.2%
O=C(Oc1cccc2cccnc12)c1ccco1	33.9	-52.9%	12.6µM*	u	20.6µM*	5.9%[56.1 µM]
CC1CCc2nc(/C(C#N)=C/c3cccnc3)sc2C1 (configuration not stated)	-22.2	-7.3%	u	20.6µM*	u	1.8%
COc1ccc(CN(C)CC2CCCN(CCc3ccc(F)cc3)C2)cc1OC (configuration not stated)	u	-39.4%	-4.8%	16.4µM*	23.1µM*	3.9%
CCCS(=O)(=O)N1CCCC(C(=O)NCCCN(C)c2ccccc2)C1 (configuration not stated)	-12.7	12.7%	11.5%	-1.4%	-28.1%	4.8%
CCN1CCN(S(=O)(=O)c2ccc(C(C)(C)C)cc2)CC1	1.0	-8.8%	16.2%	0.8%	-14.3%	x
C/C(CC(=O)Nc1ccc(N(C)C)cc1)=N\NC(=O)c1ccc(Cl)cc1Cl	-1.0	-1.9%	u	-24.6%	-5.3%	x

Screening data: PubChem BioAssay, National Center for Advancing Translational Sciences (NCATS)
